Data on 30 molecules can be found in article PMC11062922 (Nature Chemical Biology, 2023).

Read-outs that look alike come from different tables or passages of the source.

Parameters in all cases: species or system human, MV4-11 + K-562 + COLO205 + SK-N-BE2 + OVCAR-8
Assay [1] has as its system CSNK1G1. To be noted: read-out: apparent Kd, n = 1.
Assay [2] concerns MAP2K5. Conditions: read-out: apparent Kd, n = 1.
Assay [3] deals with MAPK1. To be noted: read-out: apparent Kd, compound concentrations: 100 nM and 1000 nM (sheet 'Samples'), n = 1.
The subject of assay [4] is RPS6KA5. Conditions: read-out: apparent Kd, n = 1.
For assay [5], the system named is SYK. Conditions: read-out: apparent Kd, n = 1.
The subject of assay [6] is MAPK11. Conditions: read-out: apparent Kd, n = 1.
The test system of assay [7] is NTRK1. To be noted: read-out: apparent Kd, n = 1.
In assay [8] the test system is PRKCI. To be noted: read-out: apparent Kd, n = 1.
In assay [9] the test system is PI4KA. To be noted: read-out: apparent Kd, n = 1.
Assay [10] concerns AKT1. Conditions: read-out: apparent Kd, compound concentrations: 100 nM and 1000 nM (sheet 'Samples'), n = 1.
The test system of assay [11] is PIM1. Conditions: read-out: apparent Kd, n = 1.
Assay [12] relates to IRAK1. To be noted: read-out: apparent Kd; compound concentrations:100 nM and 1000 nM (sheet 'Samples'); n = 1.
Assay [13] deals with TAOK1. To be noted: read-out: apparent Kd, n = 1.
Assay [14] deals with NQO1. To be noted: read-out: apparent Kd, n = 1.
The test system of assay [15] is STRADA. To be noted: read-out: apparent Kd, n = 1.
Assay [16] has as its system MERTK. Conditions: read-out: apparent Kd, compound concentrations: 100 nM and 1000 nM (sheet 'Samples'), n = 1.
Assay [17] deals with PRKDC. To be noted: read-out: apparent Kd; compound concentrations: 100 nM and 1000 nM (sheet 'Samples'), CATDS: 3.7580559894827101E-2; n = 1.
Where [18] appears, read: compound concentrations:100 nM and 1000 nM (sheet 'Samples').

For `O=C(O)C(F)(F)F.O=c1[nH]ccc2nc(N[C@@H]3CCNC3)nc(Nc3ccc4c(c3)S(=O)(=O)CC4)c12` [GSK2181306A], the potency estimated from few doses was 1380 nM in [1] (compound concentrations: 100 nM and 1000 nM (sheet 'Samples'), CATDS: 8.6672996654843307E-3); 509 nM in assay [2] (compound concentrations: 100 nM and 1000 nM (sheet 'Samples'), CATDS: 1.2089918500056101E-2); 1020 nM in assay [3] (CATDS: 9.4433771330179501E-3); 1550 nM in assay [4] (compound concentrations: 100 nM and 1000 nM (sheet 'Samples'), CATDS: 8.4236521656491804E-3); 1320 nM in assay [5] (compound concentrations: 100 nM and 1000 nM (sheet 'Samples'), CATDS: 8.7741915408421998E-3). As for `O=C(O)C(F)(F)F.O=c1[nH]ccc2nc(N[C@@H]3CCNC3)nc(Nc3cc(Cl)cc(Cl)c3)c12` [GSK2188764A], in assay [2] (setting [18]), the potency estimated from few doses is 207 nM.

With `CS(=O)(=O)CCn1c(=O)c(Oc2ccc(F)cc2F)cc2cnc(NC3CCOCC3)nc21` [RO5027956-000], in assay [6] (setting [18]), the potency estimated from few doses is 1730 nM. Turning to `Cl.Cl.NC(CNC(=O)c1cc(Br)c(-c2ccnc3[nH]ccc23)s1)c1ccccc1.NC(CNC(=O)c1cc(Br)c(-c2ccnc3[nH]ccc23)s1)c1ccccc1` (stereo not drawn) [GSK1322949A], the potency estimated from few doses in assay [7] (compound concentrations: 100 nM and 1000 nM (sheet 'Samples'), CATDS: 2.41440168152992E-2) was 2140 nM; in [8] (compound concentrations: 100 nM and 1000 nM (sheet 'Samples'), CATDS: 2.43099453780894E-2), 2100 nM. With `Cc1cccc(Nc2nc(N[C@H]3CCNC3)ncc2C(N)=O)c1.Cl` [GSK2197149A], the figures for the potency estimated from few doses in assay [2] (setting [18]) and in [9] (setting [18]) were 1170 nM and 1420 nM, respectively. Turning to `CCn1c(-c2cccnc2O)nc2cnccc21` [SB-736715], the potency estimated from few doses in assay [10] (CATDS: 1.3570938887082299E-2) is 1610 nM; in assay [1] (compound concentrations: 100 nM and 1000 nM (sheet 'Samples'), CATDS: 1.6371117072737501E-2) it was 1080 nM; in assay [6] (compound concentrations: 100 nM and 1000 nM (sheet 'Samples'), CATDS: 1.30714391114645E-2), 1760 nM; in [9] (compound concentrations: 100 nM and 1000 nM (sheet 'Samples'), CATDS: 1.5744300181729402E-2), 1170 nM; in assay [11] (compound concentrations: 100 nM and 1000 nM (sheet 'Samples'), CATDS: 1.79844140695006E-2), 909 nM; in [8] (compound concentrations: 100 nM and 1000 nM (sheet 'Samples'), CATDS: 1.2421041550088101E-2), 2000 nM. In assay [5] (compound concentrations: 100 nM and 1000 nM (sheet 'Samples'), CATDS: 1.27185371688364E-2), the potency estimated from few doses is 1880 nM. Consider `NCC(NC(=O)c1cc(-c2cn[nH]c2)c(-c2ccnc3[nH]ccc23)s1)c1ccccc1.NCC(NC(=O)c1cc(-c2cn[nH]c2)c(-c2ccnc3[nH]ccc23)s1)c1ccccc1.O=C(O)C(F)(F)F.O=C(O)C(F)(F)F` (stereo not drawn) [GSK1325775A], for which the potency estimated from few doses in assay [9] (compound concentrations: 100 nM and 1000 nM (sheet 'Samples'), CATDS: 3.4236292814805502E-2) was 1310 nM. For `CC(C)Oc1ccc2c(-c3ccnc(Nc4ccc(N5CCN(C)CC5)cc4)n3)cnn2n1` [GW696155X], the potency estimated from few doses in assay [12] is 769 nM; in assay [13] (setting [18]), 1580 nM. Consider `CNc1cc(-c2ccc3c(N)n[nH]c3c2)nc(N)n1` [GSK2224810A], for which the potency estimated from few doses was 2200 nM in assay [1] (setting [18]) and 1440 nM in assay [14] (setting [18]). Turning to `c1cnn2ncc(-c3ccnc(Nc4ccc5c(c4)OCCO5)n3)c2c1` [GW806290X], the potency estimated from few doses is 1930 nM in [10] (CATDS: 2.02119935433384E-2); 1040 nM in assay [14] (compound concentrations: 100 nM and 1000 nM (sheet 'Samples'), CATDS: 2.4144843754049801E-2). Consider `CN(C)CC(O)COc1ccc(Nc2nccc(-c3cnn4nc(N5CCOCC5)ccc34)n2)cc1` (stereo not drawn) [GW767488X], for which the potency estimated from few doses in [12] was 80 nM. Consider `Cc1ccccc1-n1ncc(C(=O)c2ccccc2)c1N` [RO1151248-000], for which, in assay [6] (compound concentrations: 100 nM and 1000 nM (sheet 'Samples'), CATDS: 3.0870042087065699E-2), the potency estimated from few doses was 552 nM. Regarding `NC(=O)c1cc(-c2ccccc2)cc2c(C3CCNCC3)c[nH]c12` [GSK301362A], in assay [13] (setting [18]), the potency estimated from few doses was 1500 nM.

As for `COc1cc[nH]c1/C=C1\C(=O)Nc2ccc(F)c(C#CC3(O)CCNCC3)c21.Cl` [RO0282986-001], the potency estimated from few doses in assay [7] (compound concentrations: 100 nM and 1000 nM (sheet 'Samples'), CATDS: 9.7350807133640294E-3) is 1470 nM; in assay [15] (compound concentrations: 100 nM and 1000 nM (sheet 'Samples'), CATDS: 9.4665319729240003E-3) it was 1660 nM. For `CNCc1ccc(-c2cc(-c3nc(-c4ccc(S(=O)(=O)C(C)C)cc4)cnc3N)on2)cc1` [VE-822], the potency estimated from few doses in [14] (setting [18]) was 1090 nM. `O=C(O)C(F)(F)F.O=C(O)C(F)(F)F.O=c1[nH]ccc2nc(N[C@@H]3CCCNC3)nc(Nc3ccc(S(=O)(=O)N4CCOCC4)cc3)c12.O=c1[nH]ccc2nc(N[C@@H]3CCCNC3)nc(Nc3ccc(S(=O)(=O)N4CCOCC4)cc3)c12` [GSK2177277A]: the potency estimated from few doses is 882 nM in assay [1] (compound concentrations: 100 nM and 1000 nM (sheet 'Samples'), CATDS: 7.1909422101758503E-3); 103 nM in assay [2] (compound concentrations: 100 nM and 1000 nM (sheet 'Samples'), CATDS: 1.4569473169207601E-2); 181 nM in [16] (CATDS: 1.1592861489919001E-2); 61.9 nM in assay [13] (compound concentrations: 100 nM and 1000 nM (sheet 'Samples'), CATDS: 1.8448588679872001E-2). In the case of `CN[C@H](C#Cc1c(F)ccc2c1/C(=C/c1[nH]ccc1OC)C(=O)N2)CO.Cl` [RO0283049-001], the potency estimated from few doses in assay [7] (compound concentrations: 100 nM and 1000 nM (sheet 'Samples'), CATDS: 2.3877325037377599E-2) is 949 nM. Regarding `Cn1cc(C2=C(c3c(S(C)=O)n(C)c4ccccc34)C(=O)NC2=O)c2ccccc21` (stereo not drawn) [RO0317379-000], the potency estimated from few doses in [16] (CATDS: 0.152685994301652) is 590 nM. As for `COc1cc[nH]c1/C=C1\C(=O)Nc2ccc([N+](=O)[O-])c(N3CC[C@@H](O)C3)c21` [RO0504985-000], the potency estimated from few doses in [7] (compound concentrations: 100 nM and 1000 nM (sheet 'Samples'), CATDS: 3.6845933962960403E-2) was 886 nM. For `Nc1nccc(-c2ccc3c(N)n[nH]c3c2)n1` [GSK1034945A], the potency estimated from few doses in [8] (setting [18]) was 1240 nM. Take `COc1cc[nH]c1/C=C1\C(=O)Nc2ccc(F)c(C#C[C@@H](O)[C@@H](N)[C@@H](C)O)c21` [RO0283120-000]: the potency estimated from few doses was 1430 nM in assay [7] (setting [18]) and 2010 nM in assay [15] (setting [18]). Regarding `O=C(Nc1n[nH]c2nc(-c3ccccc3O)ccc12)C1CC1` [SB-711880], the potency estimated from few doses in assay [5] (setting [18]) is 1760 nM. With `Cl.Cl.NC[C@H](CC1CCCCC1)NC(=O)c1ccc(-c2ccnc3[nH]ccc23)s1.NC[C@H](CC1CCCCC1)NC(=O)c1ccc(-c2ccnc3[nH]ccc23)s1` [GSK1581428A], the potency estimated from few doses in assay [4] (setting [18]) was 1340 nM.

Take `Cl.Cl.NCC(NC(=O)c1cc(-c2ccnc3[nH]ccc23)cs1)c1ccccc1.NCC(NC(=O)c1cc(-c2ccnc3[nH]ccc23)cs1)c1ccccc1` (stereo not drawn) [GSK1229959A]: in assay [4] (compound concentrations: 100 nM and 1000 nM (sheet 'Samples'), CATDS: 1.83168013487864E-2), the potency estimated from few doses was 1240 nM.

With `CCn1c(-c2nonc2N)nc2cncc(C(=O)N3CC[C@H](N)C3)c21.Cl` [SB-772077-B], the potency estimated from few doses was 30.8 nM in assay [11] (setting [18]), 606 nM in assay [8] (setting [18]) and 48.3 nM in assay [4] (setting [18]).

As to `CCn1c(-c2nonc2N)nc2cncc(Br)c21` [SB-738004], the potency estimated from few doses in [8] (setting [18]) was 483 nM. In the case of `Cc1occc1-c1nc(N)c(OC[C@@H](N)Cc2c[nH]c3ccccc23)cc1-c1cc2c(C)n[nH]c2cn1` [GSK1660450B], the values for the potency estimated from few doses in assay [1] (setting [18]), in [11] (setting [18]) and in [13] (setting [18]) were 1340 nM, 92.7 nM and 12 nM, respectively. For the molecule `Nc1nc(-c2ccc3c(N)n[nH]c3c2)cc(N2CCCC(NC(=O)c3ccccc3)C2)n1` (stereo not drawn) [GSK2286775B], the potency estimated from few doses in [14] (setting [18]) is 1370 nM. For `Cc1cc(NC(=O)c2cccc(NC(=O)/C=C/CN(C)C)c2)ccc1Nc1nccc(-c2cccnc2)n1` [JNK-IN-7], the potency estimated from few doses in [12] is 111 nM. In the case of `CCC(CC)(CC)n1cnc2c(N)ncnc21` [SKF-97620], the potency estimated from few doses was 1350 nM in assay [3] (CATDS: 2.7105315036477701E-2); 553 nM in assay [9] (compound concentrations: 100 nM and 1000 nM (sheet 'Samples'), CATDS: 3.8493630683817899E-2); 583 nM in [17]; 2220 nM in [15] (compound concentrations: 100 nM and 1000 nM (sheet 'Samples'), CATDS: 2.3464375070220901E-2).
